Reference: PubChem BioAssay AID1159580 (chemical genetic matrix, 2015)
The whole screen tested about 5,500 compounds, of which about 2,000 (36%) were called active. Inconclusive results (about 18%) are left out. Rule as the data show it: active = normalized growth mostly below about 0.91 (no sharp cut-off); inconclusive = no clear call, values can overlap the other calls; inactive = mostly above about 0.92. This is one part of the list.

Assay: chemical genetic growth profiling, strain panel (AID 1159580);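 also: tested at 20 µM; growth read once vehicle control cultures reached saturation at 30 °C; 1 = growth at the plate median or of vehicle wells; lower values mean less growth of the strain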
Conditions: S. cerevisiae deletion strains, growth OD

Measured: normalized growth

C#CCn1c(=O)c2c(ncn2C)n(C)c1=O
inactive: locus YAL013W, strain DEP1, stronger effect = lower value 0.982 | locus YAL040C, strain CLN3, stronger effect = lower value 1.01 | locus YCL061C, strain MRC1 (second series), stronger effect = lower value 1.01 | locus YDR150W, strain NUM1, stronger effect = lower value 0.999 | locus YDR363W, strain ESC2, stronger effect = lower value 0.989 | locus YER002W, strain NOP16, stronger effect = lower value 0.997 | locus YGR078C, strain PAC10, stronger effect = lower value 1.01 | locus YGR229C, strain SMI1, stronger effect = lower value 1.03 | locus YJR075W, strain HOC1, stronger effect = lower value 0.994 | locus YMR263W, strain SAP30, stronger effect = lower value 0.995 | locus YMR307W, strain GAS1, stronger effect = lower value 1.01 | locus YNL175C, strain NOP13, stronger effect = lower value 0.998 | locus YNL197C, strain WHI3, stronger effect = lower value 0.977 | locus YNL224C, strain SQS1, stronger effect = lower value 1.01 | locus YNL322C, strain KRE1, stronger effect = lower value 0.987 | locus YOR083W, strain WHI5 (second series), stronger effect = lower value 0.965 | locus YPL241C, strain CIN2, stronger effect = lower value 1
